Experimental data taken from PubChem BioAssay (NCI).
The panel holds about 79,000 compounds, 15% with a hit somewhere; the sample as a whole holds those more often. Rule as the data show it: active = growth inhibition above about 70%; inactive = the rest.

Columns and labels:
[1] = NCI Yeast Anticancer Drug Screen. Data for the rad50 strain (AID 155);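 also: 0% = growth of vehicle-only cultures of the same strain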; details: S. cerevisiae rad50 strain growth inhibition; at 50.0 µM; stronger effect = higher value
Summary of the method: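 Relative growth inhibition (compound vs vehicle) was measured in yeast with a defined repair-gene alteration.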

[2] = NCI Yeast Anticancer Drug Screen. Data for the mec2-1 strain (AID 157); details: S. cerevisiae mec2-1 strain, at 50.0 µM, stronger effect = higher value
Summary of the method: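 Compounds were applied to mec2-1 yeast cells. Their growth was then compared with that of vehicle-treated cultures to give growth inhibition.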

[3] = NCI Yeast Anticancer Drug Screen. Data for the sgs1 mgt1 strain (AID 161);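 also: 0% = growth of cultures given vehicle only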; details: S. cerevisiae sgs1 mgt1 strain, at 50.0 µM, stronger effect = higher value
Summary of the method: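 Yeast cells carrying a defined DNA-repair defect were exposed to test compounds. Growth inhibition was measured relative to vehicle-treated controls.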

[4] = NCI Yeast Anticancer Drug Screen. Data for the cln2 rad14 strain (AID 165);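 also: 0% = growth equal to vehicle treated cultures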; details: S. cerevisiae cln2 rad14 strain, at 50.0 µM, stronger effect = higher value
Summary of the method: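 Strain: cln2 rad14 yeast, altered in cell cycle control and DNA damage repair. Read-out: growth inhibition vs vehicle.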

[5] = NCI Yeast Anticancer Drug Screen. Data for the bub3 strain (AID 167); details: S. cerevisiae bub3 mutant strain, at 50.0 µM, stronger effect = higher value
Summary of the method: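 Screening used yeast with an engineered genetic alteration affecting cell cycle control. Compound-exposed cultures were compared with vehicle cultures, and reduced growth was taken as inhibition.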

[6] = NCI Yeast Anticancer Drug Screen. Data for the mlh1 rad18 strain (AID 175); details: S. cerevisiae mlh1 rad18 strain growth inhibition; at 50.0 µM; stronger effect = higher value
Summary of the method: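 A repair-deficient yeast strain is exposed to test compound, and growth is scored relative to vehicle-treated controls.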

Measured: growth inhibition

CC12CC(O)C(C=C1c1ccccc1)C2(C)C (stereo not drawn)
inactive: [1] -7.55% | [2] -0.95% | [3] 0.85% | [4] -14% | [5] -13.1% | [6] 1.45%

Cc1cc(Cl)ccc1NC(N)=O
inactive: [1] -5.95% | [2] -20.3% | [3] 5.15% | [4] 22.4% | [5] -3.7% | [6] -1.85%

Cc1cc2nc3c(=O)[nH]c(=O)nc-3n(CCO)c2cc1C
inactive: [1] -0.5% | [2] 1.5% | [3] 8.6% | [4] -39.4% | [5] 6.15% | [6] -9.95%

C=CCSc1nc2ccc(N=Cc3ccc([N+](=O)[O-])cc3)cc2s1
inactive: [1] 2.05% | [2] -12.5% | [3] -8.7% | [4] -14.6% | [5] 5.95% | [6] -21.2%

Clc1ccc2c(c1)Cc1ccccc1-2
inactive: [1] 38.6% | [2] -6.95% | [3] 34.1% | [4] 7.5% | [5] 51.6% | [6] 22.2%

O=C1C(=Cc2ccc(Cl)c(Cl)c2)C([O-])=C([P+](c2ccccc2)(c2ccccc2)c2ccccc2)C([O-])=C1[P+](c1ccccc1)(c1ccccc1)c1ccccc1
inactive: [1] -4.6% | [2] -44.6% | [3] -7.05% | [4] 5.15% | [5] -21.9% | [6] -19.6%

Nc1[nH]c(=O)nc2c1cnn2Cc1ccccc1
inactive: [1] -0.75% | [2] -10.1% | [3] -14.2% | [4] -12.2% | [5] -2.7% | [6] -3.8%

O=Cc1ccc(O)c(C(=O)O)c1
inactive: [1] 8.6% | [2] 5.8% | [3] 15.3% | [4] 21.1% | [5] 21.1% | [6] 2%

c1ccc2c(c1)cnc1c3ccccc3ccc21
inactive: [1] 10.1% | [2] -7.85% | [3] -8.6% | [4] -21.9% | [5] 6.85% | [6] -0.5%

[O-][n+]1ccc(Cl)cc1
inactive: [1] -4.15% | [2] -14.8% | [3] -19% | [4] -15.2% | [5] -10.1% | [6] -9.35%

Cn1c2c(F)cccc2c(=O)c2c(O)cc3c(c21)C=CC(C)(C)O3
inactive: [1] -24.6% | [2] -22.2% | [3] -27.4% | [4] -17.9% | [5] -18.6% | [6] -19.7%

C=C/C=C1\CCOC1=O
inactive: [1] 1.15% | [2] -5.9% | [3] 2.85% | [4] -3.05% | [5] 3.1% | [6] -10.6%

C[C@]12C=CC(=O)C=C1[C@@H](F)C[C@H]1[C@@H]3CC[C@](O)(C(=O)CO)[C@@]3(C)C[C@H](O)[C@@]12F
inactive: [1] -11.9% | [2] -26.4% | [3] 4.8% | [4] 66.8% | [5] 2.85% | [6] -9.9%

COCCCn1c(-c2ccc(Cl)cc2)nn2c(=O)c3ccccc3nc2c1=O
inactive: [1] 20% | [2] -1.75% | [3] 17.2% | [4] 10.2% | [5] 13.4% | [6] 7.45%

O=[N+]([O-])c1ccc(-c2cccc3ccccc23)c([N+](=O)[O-])c1
inactive: [1] 15.7% | [2] 34.9% | [3] 17.1% | [4] 15.9% | [5] 33.5% | [6] 21.1%

CN1CCN(C2CCCc3ccccc3C2=O)CC1 (stereo not drawn)
inactive: [1] 21.9% | [2] -10.6% | [3] 4.75% | [4] -36% | [5] -15.5% | [6] 13.4%

CCC(C)NC(=O)c1ccc(Cl)cc1Cl (stereo not drawn)
inactive: [1] 15.8% | [2] -18.5% | [3] -12.7% | [4] -68.5% | [5] -28.9% | [6] -22.6%

O=C(O)c1ccc(Br)cc1
inactive: [1] 5.1% | [2] -6.05% | [3] 2.8% | [4] -25.2% | [5] 9.8% | [6] 0%
